Bioassay records as filed in PubChem.
AmpC no deterg = blocks E. coli AmpC beta-lactamase in detergent-free assay; P00811; AmpC nitrocefin hydrolysis, absorbance 480 nm, 0.0001% Triton; Potency, µM (series often up to 57.1 µM), actives largely listed as inhibitors; 330,000 compounds, 0.52% hits; AID 485341; active means well fitted curve in the direction sought with a large enough effect; inconclusive means small, poorly fitted or top-dose-only effect, or another doubt; inactive means no such curve, though single readings can be large; an effect the other way counts as inactive or inconclusive; further: nearly all actives have a fitted effect of over 20% in size
Target sequence (P00811 whole entry, looked up): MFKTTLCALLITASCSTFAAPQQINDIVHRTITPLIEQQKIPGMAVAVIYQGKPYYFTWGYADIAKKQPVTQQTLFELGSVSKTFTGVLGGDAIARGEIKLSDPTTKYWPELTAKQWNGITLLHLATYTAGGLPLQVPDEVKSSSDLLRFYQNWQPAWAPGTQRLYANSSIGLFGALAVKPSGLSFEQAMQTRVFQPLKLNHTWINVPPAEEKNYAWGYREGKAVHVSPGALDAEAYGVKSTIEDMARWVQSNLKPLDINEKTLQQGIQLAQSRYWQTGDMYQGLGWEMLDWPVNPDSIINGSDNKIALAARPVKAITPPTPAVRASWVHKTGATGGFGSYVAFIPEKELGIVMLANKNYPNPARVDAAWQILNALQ
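AmpC (5.3 nM in the dispensed reagent) in 20 mM phosphate pH 7.0 with 0.01% (detergent screen) or 0.0001% Triton X-100 was preincubated with compounds for 15 min at room temperature. Nitrocefin was then added from an 800 uM solution, and hydrolysis was followed at 480 nm.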
SARS PLP yeast = inhibitors of SARS-CoV papain-like protease in yeast. S. cerevisiae expressing SARS-CoV PLpro, growth rescue. Potency, µM (doses to about 32.9 µM), actives largely listed as activators. 330,000 compounds, 0.19% hits; further: nearly all actives have a fitted effect of over 55% in size
FBPA Giardia inh = blocks Giardia fructose-bisphosphate aldolase activity; 290,000 compounds, 0.71% hits; A8B2U2; purified Giardia FBPA; Potency, µM (top dose mostly 59.6 µM), actives largely listed as inhibitors; active means well fitted curve in the direction sought with a large enough effect; inconclusive means small, poorly fitted or top-dose-only effect, or another doubt; inactive means no such curve, though single readings can be large; an effect the other way counts as inactive or inconclusive; further: nearly all actives have a fitted effect of over 55% in size
Target sequence (A8B2U2 whole entry, looked up): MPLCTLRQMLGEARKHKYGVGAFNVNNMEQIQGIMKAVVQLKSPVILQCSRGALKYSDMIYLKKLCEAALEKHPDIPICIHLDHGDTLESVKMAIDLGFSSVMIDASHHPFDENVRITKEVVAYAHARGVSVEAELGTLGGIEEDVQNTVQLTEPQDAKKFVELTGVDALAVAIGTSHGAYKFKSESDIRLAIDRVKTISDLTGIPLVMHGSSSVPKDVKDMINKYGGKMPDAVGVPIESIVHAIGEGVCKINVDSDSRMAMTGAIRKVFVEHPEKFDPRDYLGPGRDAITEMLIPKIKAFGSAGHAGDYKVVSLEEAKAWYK
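Giardia FBPA (40 nM reagent) was preincubated 10 min at RT with compound (up to 57.5 uM final), then substrate plus GAPDH/TPI/NAD/arsenate coupling system with diaphorase/resazurin was added; resorufin fluorescence (525/598 nm) was read after 20 min.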
NS1 function inh = inhibitors of influenza NS1 protein function | Potency, µM (highest dose often 46.1 µM) | 270,000 compounds, 0.4% hits | AID 2326; further: actives are rising curves; nearly all actives have a fitted effect of over 50% in size
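Recovery from NS1-induced slow growth read by OD600 in budding yeast switched to galactose assay medium (pH 6.0, -URA) at 1:100 dilution. Compound 23 nl per well; the matching strain lacking NS1 serves as control.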
AmpC inh detg = blocks E. coli AmpC beta-lactamase in detergent assay. P00811. AmpC hydrolysis of nitrocefin, absorbance 480 nm, 0.01% Triton. Potency, µM (titrated, usually from 114 µM), actives largely listed as inhibitors. 370,000 compounds, 0.041% hits. AID 485294; active means well fitted curve in the direction sought with a large enough effect; inconclusive means small, poorly fitted or top-dose-only effect, or another doubt; inactive means no such curve, though single readings can be large; an effect the other way counts as inactive or inconclusive; further: nearly all actives have a fitted effect of over 25% in size
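20 mM phosphate pH 7.0 + 0.01% (detergent screen) or 0.0001% Triton X-100; 5.3 nM AmpC reagent; cpd preinc 15 min RT; nitrocefin (800 uM stock) to start; A480 q20 s × 4 min; Activity was normalised to no-enzyme and no-compound control wells.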
NS1 inh valid = validation of influenza NS1 protein function inhibitors | shares compounds with NS1 function inh | influenza NS1 function cell assay, 15-point titration | activity change, negative = inhibition, % at 32.9 µM | 1,400 tested, under 10 active
Flu PR8 replic = influenza NS1 inhibitors: inhibition of influenza A/PR/8/34 replication. shares compounds with NS1 function inh. MDCK infected influenza A/PR/8/34, virus titer TCID50; stronger effect = lower value. virus titer (log TCID50), log10 TCID50 at 5 µM. 95 compounds, 30% hits; call rule not given here
Of the large screens only hits and unclear results are named; the others gave an inactive call (follow-up assays come after a bar, where shown). In the library only some 1.4% were active in any assay of this set; here they are far more common. Unless noted, the call rests on the fitted dose curve.

O=C(c1ccccc1)[C@H]1[C@H](c2ccccc2)[C@@]2(N=C(c3ccccc3)OC2=O)C2c3ccccc3C=NN21 (stereo not given in full)	NS1 function inh 2.51µM | NS1 inh valid inactive
Cc1ccc(NC(=O)c2ccc(OC(=O)COc3ccc(Cl)cc3C)cc2)cc1	AmpC inh detg inconclusive
Cc1[nH]c2ccccc2c1N=Nc1ccccc1C(=O)O	NS1 function inh 4.5µM | NS1 inh valid inactive
O=C(Nc1ccc2c(c1)CCC2)c1cccc(S(=O)(=O)N2CCN(c3ccccc3)CC2)c1	NS1 function inh 12.6µM | NS1 inh valid inactive
CCNc1nc(NCC)n2c(SCC(=O)O)nnc2n1	NS1 function inh 10µM | NS1 inh valid inactive
O=C1CC(c2ccco2)CC(O)=C1C=NCC1CCNCC1 (stereo not given)	NS1 function inh 10µM | NS1 inh valid inactive
Cc1cc(C(=O)N[C@@H](c2ccccc2)[C@]2(C)C[C@H]2[C@@H](C)C(=O)Nc2ccc3ccccc3c2)no1	SARS PLP yeast inconclusive, NS1 function inh 11.2µM | NS1 inh valid inactive
Cc1ccc(S(=O)(=O)N2CCN(C(=O)CC(C)n3cncn3)CC2)cc1C (stereo not given)	NS1 function inh inconclusive | NS1 inh valid inactive
CCOC(=O)C1=C(C)N=c2s/c(=C/c3ccccc3)c(=O)n2C1c1ccc(OC)c(OC)c1 (stereo not given)	none
Cc1ccc(S(=O)(=O)N2CCC(=O)N(C(COCc3cccc(Cl)c3)Cc3ccccc3)CC2)cc1 (stereo not given)	AmpC inh detg inconclusive
O=[N+]([O-])c1ccc(Cl)cc1	none (no result: FBPA Giardia inh, NS1 function inh)
C=CCN1CCc2cccc3c2C1Cc1ccc(O)c(O)c1-3 (stereo not given)	FBPA Giardia inh inconclusive, NS1 function inh 11.2µM (no result: AmpC no deterg, SARS PLP yeast, AmpC inh detg) | NS1 inh valid inactive
C[C@@H](C(=O)Nc1ccc2ccccc2c1)[C@H]1C[C@]1(C)[C@H](NS(=O)(=O)c1ccccc1)c1ccccc1	NS1 function inh 11.2µM, AmpC inh detg inconclusive | NS1 inh valid inactive
Cc1ccc(-n2nc(C)c3c2OC(N)=C(C#N)C3c2ccco2)cc1 (stereo not given)	NS1 function inh inconclusive
CC1=Nc2nc(N3CCCCC3)c(C#N)c3c4c(nc(c23)N1)N(c1ccc(C(C)C)cc1)C(=O)C4	NS1 function inh 11.2µM | NS1 inh valid inactive
CCOC(CC(=O)NNC(=O)c1c(-c2ccccc2Cl)noc1C)OCC	none
COc1ccc(-n2c(O)c(/C=N/NS(=O)(=O)c3ccc(C)cc3)c3ccccc3c2=O)cc1OC	NS1 function inh 10µM | NS1 inh valid inactive
O=C(CCNS(=O)(=O)c1ccc(Cl)cc1)N1CCCC1	none (no result: FBPA Giardia inh)
COc1c(N2CCN(C(=S)Nc3ccc(F)cc3)C(C)C2)c(F)cc2c(=O)c(C(=O)O)cn(C3CC3)c12 (stereo not given)	none (no result: FBPA Giardia inh)
CCOc1ccc(C(=O)Cn2cnnc2C#N)cc1	NS1 function inh inconclusive, AmpC inh detg inconclusive | NS1 inh valid inactive
COc1cc(N=C2C(=O)N3c4c(cccc42)C(C)=CC3(C)C)cc(OC)c1	none
O=C(/C=C/c1ccco1)NC(=S)Nc1cccc([N+](=O)[O-])c1	NS1 function inh 22.4µM | NS1 inh valid inactive
COC(=O)c1ccc2c(c1)C(=O)/C(=C/c1ccc(C)cc1)O2	SARS PLP yeast inconclusive, NS1 function inh 10µM | NS1 inh valid inactive
CCOc1ccc2nc(SC3CC(=O)N(c4ccccc4)C3=O)sc2c1 (stereo not given)	none
CN(C)C(CNC(=O)c1ccc(Br)cc1)c1ccco1 (stereo not given)	none
COc1ccccc1N1CCN(C(CNC(=O)C(=O)NCc2cccnc2)c2cccnc2)CC1 (stereo not given)	none (no result: AmpC no deterg, SARS PLP yeast, FBPA Giardia inh, NS1 function inh)
COCCn1c(C)cc(/C=C2/NC(=O)N(c3ccc(Cl)cc3)C2=O)c1C	NS1 function inh inconclusive | NS1 inh valid inactive
Cc1nnc(SC(C)C(=O)Nc2ccc3ccccc3c2)[nH]c1=O (stereo not given)	none
COc1cc(/C=C/C(=O)Nc2nnc(CC(C)C)s2)cc(OC)c1OC	NS1 function inh inconclusive | NS1 inh valid inactive
Oc1ccc(/C=N/Nc2ncnc3c2ncn3Cc2ccccc2)cc1O	SARS PLP yeast inconclusive, FBPA Giardia inh inconclusive, NS1 function inh 14µM, AmpC inh detg inconclusive | NS1 inh valid inactive
O=C(NNc1nc2cc3c(cc2s1)OCO3)c1ccc(F)cc1	NS1 function inh inconclusive, AmpC inh detg inconclusive | NS1 inh valid inactive
COc1ccc(-n2c(O)c(/C=N/NS(=O)(=O)c3cc(C)ccc3C)c3ccccc3c2=O)cc1OC	none
CSc1nc2ccccc2cc1/C=C(\C#N)c1ccccc1	NS1 function inh 2µM | NS1 inh valid inactive
CCc1ccc(-c2csc3nc[nH]c(=O)c23)cc1	AmpC inh detg inconclusive
O=C1CC(C(=O)Nc2ccccc2C(=O)O)C(c2ccccc2)O1 (stereo not given)	AmpC inh detg inconclusive
COCCCNC(=S)NNC(=O)c1cc(Cl)c(O)c(Cl)c1	none
CC1CCC(C(C)C)C(OC(=O)CSc2nc(N)cc(=O)[nH]2)C1 (stereo not given)	NS1 function inh 8.9µM (no result: FBPA Giardia inh) | NS1 inh valid inactive
O=C(c1ccc(F)cc1)N1CCN=C1c1ccccc1	none
Cc1cc(C(=O)N[C@H](c2ccccc2)[C@@]2(C)C[C@@H]2[C@@H](C)C(=O)Nc2ccc3ccccc3c2)no1	AmpC inh detg inconclusive
COc1ccc(-c2cc(C(=O)OCC(=O)c3ccc(C)c([N+](=O)[O-])c3)c3ccccc3n2)cc1	NS1 function inh inconclusive | NS1 inh valid inactive
Cc1nnc(SCc2nnc(-c3ccc(Cl)cc3)o2)n1-c1ccccc1	none
O=C(Nc1cccc(Cl)c1)c1ccc2c(c1)OCCO2	AmpC inh detg inconclusive
COc1ccc(S(=O)(=O)/N=C2\C=C(Nc3ccc(O)cc3)C(=O)c3ccccc32)cc1	FBPA Giardia inh inconclusive, AmpC inh detg inconclusive
Cc1cccc(S(=O)(=O)NNC(=O)c2cc(-c3ccc(F)cc3)nc3ccccc23)c1	none
O=C(NC(NC(=O)c1ccccc1)c1cccc([N+](=O)[O-])c1)c1ccccc1	AmpC inh detg inconclusive
O=C(Cn1cnc2scc(-c3ccc(Cl)cc3)c2c1=O)N1CCOCC1	NS1 function inh inconclusive | NS1 inh valid inactive
C=CCn1c(COc2cccc3cccnc23)nnc1SCC(=O)O	FBPA Giardia inh inconclusive, AmpC inh detg inconclusive
CCOc1ccc(S(=O)(=O)Nc2ccccn2)c2ccccc12	NS1 function inh 1.1µM | NS1 inh valid inactive
CN(C)C(CNC(=O)c1cc(Br)ccc1Cl)c1ccco1 (stereo not given)	NS1 function inh 2µM | NS1 inh valid inactive
Cc1ccc(CCP(=O)(O)CN2CCOCC2)cn1	none
Cc1ccc(S(=O)(=O)N2CCC(=O)N(C(COCc3ccc(Cl)cc3Cl)Cc3ccccc3)CC2)cc1 (stereo not given)	NS1 function inh inconclusive | NS1 inh valid inactive | Flu PR8 replic 7.5
O=c1c2cn[nH]c2[nH]c(=S)n1-c1ccccc1	SARS PLP yeast inconclusive, FBPA Giardia inh inconclusive
